Compound activity as filed in PubChem BioAssay.
Only a selection was taken, and hits are over-represented in it overall.
miR-122 inh = raises miR-122 sensor activity in Huh7 cells; Huh7 psiCHECK-miR122 Renilla luciferase sensor, 48 h; activation, % at 12.5 µM; actives 0.14% (n = 340,000);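 active = mean activation of 30% or more, with every replicate also reaching 30%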;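 note: higher luciferase signal means stronger suppression of miR-122 activity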
Of the large screens only hits and unclear results are named; the others gave an inactive call.

CN1CCN(c2ccc([N+](=O)[O-])c3no[n+]([O-])c23)CC1	miR-122 inh 35.1
CN=C1CN(O)C(c2ccccc2)c2cc(Cl)ccc2N1 (stereo not drawn)	none
Cc1ccc(OP(=O)(Nc2cccc(C)c2)Oc2ccc(C)cc2)cc1	none
O=c1cc(C2CCNCC2)[nH][nH]1	none
CCOc1ccccc1NC(=O)N1CCC2(CC1)OCCO2	none
COc1ccc2c(c1)c(CCN)c(C)n2Cc1ccccc1	miR-122 inh 51.6
